Drawing on PubChem BioAssay (Tox21), this text covers Potency for 19 compounds.

Experiment [1] can be described thus: A CellTox Green Cytotoxicity Assay to monitor cytotoxicity in HepG2 cells - 32 hour (AID 1224883). Also: nearly all actives have a fitted effect of over 50% in size. Also: potency is read from the fitted curve at half-maximal effect. The procedure, abridged: (§1)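 HepG2 cells, 600/well, preincubated 5 h with CellTox Green dye, then exposed to Tox21 compounds in DMSO at 37 C for up to 40 h. Dead-cell DNA fluorescence read at the indicated time point.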
The nature of experiment [2]: A CellTox Green Cytotoxicity Assay to monitor cytotoxicity in HEK293 cells - 8 hour (AID 1224884). Also: nearly all actives have a fitted effect of over 35% in size. Also: potency is read from the fitted curve at half-maximal effect. The procedure, abridged: (§2)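 HEK293 cells, 600/well, were preincubated 5 hours and then exposed to compounds at 37 C for up to 40 hours. A cell-impermeant cyanine dye staining dead-cell DNA was read by fluorescence at 0, 8, 16, 24, 32 and 40 h time points.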
Experiment [3] in a line: qHTS RealTime-Glo MT Cell Viability Assay in HepG2 cells - 16 hour (AID 1224885). Also: nearly all actives have a fitted effect of over 50% in size. Also: potency is read from the fitted curve at half-maximal effect. The procedure, abridged:
(§3)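 Cell number in HepG2 cultures estimated from NanoLuc luminescence generated by metabolic reduction of a prosubstrate by living cells. The homogeneous, nonlytic format allowed repeated reads at 0, 8, 16, 24, 32 and 40 h of compound exposure.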
A general note: In qHTS, concentration-response curves come from the screen itself.

Experiment [4] is described as follows: qHTS RealTime-Glo MT Cell Viability Assay in HEK293 cells - 24 hour (AID 1224886). Also: nearly all actives have a fitted effect of over 50% in size. Also: potency is read from the fitted curve at half-maximal effect. The procedure, abridged:
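Homogeneous bioluminescent viability format in HEK293 cells (600 cells/well). Following 5 h at 37 C/5% CO2, 23 nL compound was pintooled; the signal was measured repeatedly during 40 h incubation.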

The nature of experiment [5]: qHTS RealTime-Glo MT Cell Viability Assay in HEK293 cells - 8 hour (AID 1224887). Also: nearly all actives have a fitted effect of over 50% in size. Also: potency is read from the fitted curve at half-maximal effect. The procedure, abridged: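 600 cells/well were plated with the nonlytic NanoLuc/prosubstrate reagent, pre-incubated 5 h, then given 23 nL of compound in DMSO. Incubation at 37 C for 40 h, with luminescence from viable-cell-reduced substrate read repeatedly from 0 h.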
Experiment [6] can be described thus: A CellTox Green Cytotoxicity Assay to monitor cytotoxicity in HEK293 cells - 16 hour (AID 1224888). Also: nearly all actives have a fitted effect of over 35% in size. Also: potency is read from the fitted curve at half-maximal effect. The procedure, abridged:
as §2

Experiment [7] in a line: qHTS RealTime-Glo MT Cell Viability Assay in HepG2 cells - 0 hour (AID 1224889). Also: nearly all actives have a fitted effect of over 50% in size. The procedure, abridged: as §3
Experiment [8] can be described thus: A CellTox Green Cytotoxicity Assay to monitor cytotoxicity in HepG2 cells - 8 hour (AID 1224890). Also: nearly all actives have a fitted effect of over 45% in size. Also: potency is read from the fitted curve at half-maximal effect. The procedure, abridged: as §1
Experiment [9] can be described thus: qHTS assay to identify small molecule antagonists of the estrogen receptor alpha (ER-alpha) signaling pathway using the BG1 cell line in the presence of 0.1 nM 17-beta-estradiol - cell viability counter screen (AID 1259241). Also: nearly all actives have a fitted effect of over 40% in size. Also: potency is read from the fitted curve at half-maximal effect. The procedure, abridged:
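Measures cytotoxicity alongside the ER-alpha antagonist readout: VM7Luc4E2 cells, charcoal-stripped serum, 0.1 nM 17beta-estradiol final, 22 hr compound incubation at 37C, CellTiter-Fluor fluorescence.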

Experiment [10] in a line: qHTS assay to identify small molecule antagonists of the androgen receptor (AR) signaling pathway using the MDA cell line in the presence of 0.5 nM R1881 - cell viability counter screen (AID 1259242). Also: nearly all actives have a fitted effect of over 45% in size. The procedure, abridged:
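MDA-kb2 cells (MMTV-luciferase, AR/GR responsive) were treated with compounds plus 0.5 nM R1881 (final) for 16 hr at 37C, 0% CO2. Viability was then read in the same wells as live-cell protease fluorescence (CellTiter-Fluor, 30 min).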

Structures are written as SMILES. Where “and” joins values, the source holds several entries; their conditions need not be identical. Equal entries are not always repeated. Results filed as inconclusive are left out. Calls of active or inactive are those of the source. Calls follow the shape of the dose curve; as a rule, active = well fitted curve in the direction sought with a large enough effect in the repeat runs; inconclusive = weak or mixed curves; inactive = no such curve, though single readings can be large; an effect the other way counts as inactive or inconclusive.

Regarding `NNC(=O)c1cccc(C(=O)NN)c1`, the Potency result in experiment [1], in experiment [2], in [3], in experiment [4], in [5] and in experiment [6] was “inactive” in each case. Besides, the Potency result in experiment [7], in [8], in [9] and in experiment [10] was “inactive” each time.
As to `COc1cc(/C=C/C(=O)O[C@H]2CC[C@]34C[C@]35CC[C@]3(C)[C@@H]([C@H](C)CCC=C(C)C)CC[C@@]3(C)[C@@H]5CC[C@H]4C2(C)C)ccc1O`, the Potency entry in [1], in experiment [2], in experiment [3], in experiment [4], in experiment [5] and in [6] was “inactive” throughout. In addition, the Potency entry in [7], in experiment [8], in experiment [9] and in experiment [10] was “inactive” in each case.
`O=C1C=CC(=O)N1c1ccc(Cc2ccc(N3C(=O)C=CC3=O)cc2)cc1`: the Potency is 9.77 µM (active) in experiment [1]; 54.9 µM (active) in experiment [2]; 12.3 µM (active) in [3]; 13.8 µM (active) in [4]; 21.9 µM (active) in [5]; 49 µM (active) in experiment [6]. Also, in experiment [8], the Potency was 17.4 µM (active). Further, the Potency entry in experiment [7] and in [9] was “inactive” throughout.
With `Nc1ccc2c3c(cccc13)-c1ccccc1-2`, the Potency in [1] is 44.1 µM (active); in experiment [2], 44.1 µM (active); in experiment [4], 24.8 µM (active); in experiment [5], 19.7 µM (active); in experiment [6], 44.1 µM (active); in experiment [8], 39.3 µM (active). The Potency result in experiment [3] and in [7] was “inactive” throughout.
For the compound `Clc1ccc2nsnc2c1NC1=NCCN1`, the Potency result in experiment [1], in [2], in experiment [3], in experiment [4], in experiment [5] and in experiment [6] was “inactive” throughout. Besides, the Potency result in experiment [7], in [8], in [9] and in experiment [10] was “inactive” each time.
`CN(C)CCCOC1(Cc2ccccc2)CCCCCC1`: the Potency entry in [1], in experiment [2], in [3], in experiment [4], in [5] and in [6] was “inactive” in each case. The Potency entry in experiment [7], in experiment [9] and in experiment [10] was “inactive” each time.
For the compound `Cc1cc(N)c(S(=O)(=O)O)cc1Cl`, the Potency result in experiment [1], in experiment [2], in experiment [3], in experiment [4], in experiment [5] and in [6] was “inactive” throughout. The Potency result in [7], in experiment [8], in experiment [9] and in experiment [10] was “inactive” throughout.
For `CCCCN1CCCC[C@H]1C(=O)Nc1c(C)cccc1C`, the Potency result in [1], in [2], in experiment [3], in experiment [4], in experiment [5] and in [6] was “inactive” in each case. The Potency entry in [7], in [8], in experiment [9] and in experiment [10] was “inactive” in each case.
Consider `N#CC1(c2ccc(F)cc2)CCC(=O)CC1`, for which the Potency result in [1], in experiment [2], in experiment [3], in experiment [4], in [5] and in [6] was “inactive” throughout. The Potency result in experiment [7], in experiment [8], in experiment [9] and in [10] was “inactive” in each case.
In the case of `O=C(OCC1CO1)C1CCCCC1C(=O)OCC1CO1` (centres undefined), the Potency result in experiment [1], in experiment [2], in experiment [3], in [4], in [5] and in experiment [6] was “inactive” throughout. Moreover, the Potency result in experiment [7], in experiment [8] and in experiment [10] was “inactive” in each case.
On to `CSc1ccc(C(=O)c2[nH]c(=O)[nH]c2C)cc1`, for which the Potency result in experiment [1], in [2], in experiment [3], in [4], in [5] and in experiment [6] was “inactive” each time. The Potency result in [7], in [8], in experiment [9] and in experiment [10] was “inactive” in each case.
As for `CCCCCCCCCCC=O`, the Potency entry in [1], in experiment [2], in experiment [3], in experiment [4], in experiment [5] and in [6] was “inactive” in each case. In addition, the Potency result in [7], in [8], in [9] and in [10] was “inactive” each time.
For the compound `CCCCCCCC/C=C/CCCCCCCC1=NCCN1CCO`, the Potency in experiment [1] is 13.8 µM (active); in [2], 49 µM (active); in experiment [3], 24.5 µM (active); in experiment [4] it was 19.5 µM (active); in experiment [5], 43.6 µM (active); in experiment [6], 34.7 µM (active). Besides, the Potency in [8] is 49 µM (active). Besides, the Potency entry in experiment [7] and in experiment [9] was “inactive” throughout.
`Cc1ccc(O)c(C(C)(C)C)c1`: the Potency is 43.6 µM (active) and 34.7 µM (active) in experiment [1]; 48.9 µM (active) and 38.9 µM (active) in [8]. The Potency result in experiment [2], in experiment [3], in [4], in [5], in [6] and in experiment [7] was “inactive” each time. Also, the Potency entry in [9] and in [10] was “inactive” each time.
Regarding `CN(C)[C@@H]1C(=O)C(C(N)=O)=C(O)[C@@]2(O)C(=O)C3=C(O)c4c(O)cccc4C[C@H]3C[C@@H]12`, the Potency entry in experiment [1], in experiment [2], in [3], in experiment [4], in [5] and in experiment [6] was “inactive” in each case. The Potency result in [7], in [8], in experiment [9] and in experiment [10] was “inactive” throughout.
Take `O=C(O)c1cc(O)c2c(c1)C(=O)c1cccc(O)c1C2=O`: the Potency result in experiment [1], in experiment [2], in [3], in [4], in [5] and in experiment [6] was “inactive” in each case. Further, the Potency result in experiment [7], in [8] and in [10] was “inactive” in each case.
In the case of `O=[N+]([O-])c1cc([N+](=O)[O-])c2ccc(S(=O)(=O)O)cc2c1O`, the Potency entry in experiment [1], in [2], in experiment [3], in experiment [4], in [5] and in experiment [6] was “inactive” throughout. Further, the Potency entry in experiment [7] and in experiment [8] was “inactive” each time. For the same compound, the Potency in [9] was 27.1 µM (active).
For the compound `ON=C1CCCC1`, the Potency entry in experiment [1], in experiment [2], in experiment [3], in experiment [6], in experiment [7] and in experiment [9] was “inactive” in each case. Further, in experiment [10], the Potency result is “inactive”. In addition, the Potency in experiment [4] is 22.6 µM (active).
Consider `COC(=O)C1=C(C)NC(C)=C(C(=O)OCCc2ccc(N3CCN(C(c4ccccc4)c4ccccc4)CC3)cc2)C1c1cccc([N+](=O)[O-])c1` (centres undefined), for which the Potency result in experiment [1], in [2], in experiment [3], in experiment [4], in [6] and in experiment [7] was “inactive” each time. Also, the Potency entry in [8], in experiment [9] and in experiment [10] was “inactive” throughout.
